# Experimental data taken from publication PMC4336329 (PLoS ONE, 2015).
# Hit rate of the full screen: of about 310,000 compounds, about 2,200 (0.71%) showed an effect of 50% or more. The effect is printed as a negative number. The entries come from a sample that favours strong results as a whole.
# Biological target: human ether-à-go-go-related gene (hERG) potassium channel (human, UniProt Q12809)
# Experiment: primary screen, population patch clamp on CHO cells stably expressing hERG; higher = less effect of the substance
# Chain of human ether-à-go-go-related gene (hERG) potassium channel (Q12809 whole entry, looked up): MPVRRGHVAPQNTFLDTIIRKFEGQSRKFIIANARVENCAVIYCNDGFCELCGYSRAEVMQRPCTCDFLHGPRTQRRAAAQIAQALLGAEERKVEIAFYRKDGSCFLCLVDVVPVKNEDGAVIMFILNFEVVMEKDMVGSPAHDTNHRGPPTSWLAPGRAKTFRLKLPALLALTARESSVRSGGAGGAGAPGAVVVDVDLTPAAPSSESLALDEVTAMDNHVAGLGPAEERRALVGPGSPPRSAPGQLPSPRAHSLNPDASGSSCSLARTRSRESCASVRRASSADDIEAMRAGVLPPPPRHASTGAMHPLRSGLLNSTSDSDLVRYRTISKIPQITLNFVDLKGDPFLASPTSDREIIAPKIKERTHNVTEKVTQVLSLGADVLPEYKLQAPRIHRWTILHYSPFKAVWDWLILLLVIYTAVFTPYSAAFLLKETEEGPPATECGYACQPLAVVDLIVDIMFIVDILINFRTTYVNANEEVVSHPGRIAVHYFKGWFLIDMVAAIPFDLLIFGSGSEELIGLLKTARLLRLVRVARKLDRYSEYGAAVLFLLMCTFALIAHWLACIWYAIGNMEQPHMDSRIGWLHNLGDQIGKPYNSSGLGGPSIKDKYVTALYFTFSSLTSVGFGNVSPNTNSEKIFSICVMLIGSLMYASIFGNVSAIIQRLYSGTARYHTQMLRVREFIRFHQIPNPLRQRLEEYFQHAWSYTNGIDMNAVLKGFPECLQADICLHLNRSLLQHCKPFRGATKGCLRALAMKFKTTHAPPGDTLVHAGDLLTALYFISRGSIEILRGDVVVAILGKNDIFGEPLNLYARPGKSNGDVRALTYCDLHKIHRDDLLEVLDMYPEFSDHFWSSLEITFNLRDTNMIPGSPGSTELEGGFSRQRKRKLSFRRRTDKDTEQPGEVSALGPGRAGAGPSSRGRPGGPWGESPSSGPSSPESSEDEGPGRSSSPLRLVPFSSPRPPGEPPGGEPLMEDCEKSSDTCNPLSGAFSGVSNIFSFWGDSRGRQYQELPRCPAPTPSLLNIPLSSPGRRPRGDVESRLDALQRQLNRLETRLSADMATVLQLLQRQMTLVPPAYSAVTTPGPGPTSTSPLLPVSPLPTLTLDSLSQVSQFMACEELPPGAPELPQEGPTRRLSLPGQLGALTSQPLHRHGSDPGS
row,SMILES,"hERG current change (%, negative = inhibition) at 1uM [%]"
1,Cc1ccc(-c2cc(-c3ccc(C)cc3)[n+](-c3ccc(C(=O)O)cc3)c(-c3ccc(C)cc3)c2)cc1.[O-][Cl+3]([O-])([O-])[O-],17.7
2,Cc1ccc(C(=O)c2coc3ccc(O)c(CN(C)C)c23)cc1.Cl,-16.2
3,O=C(CN1C(=O)c2ccccc2C1=O)Nc1ccccc1C(=O)NC1CCCCCC1,6.73
4,CCCc1ccc(-c2cc(C(=O)NCCc3ccc(S(N)(=O)=O)cc3)c3ccccc3n2)cc1,16.3
5,COc1ccc(Nc2nc(N)nc(CN3CCC(C)CC3)n2)cc1,-50.7
6,CCOC(=O)C1(CCOc2ccccc2)CCN(Cc2cc(OC)ccc2OC)CC1,-60.1
7,COc1ccccc1NC(=O)C(C)N1CCN(C/C=C/c2ccccc2)CC1 (stereo not shown),-75.2
8,CN(C)c1ccc(-c2noc(C3CCN(S(=O)(=O)c4cccc(C(=O)O)c4)CC3)n2)cc1,13.6
9,CCn1nc(C(C)C)cc1C(=O)N1CCCC(CO)(Cc2ccc(F)cc2F)C1 (stereo not shown),5.81
10,C=Cc1ccc(Cn2c(=O)n(C)c(=O)c3sccc32)cc1,12.4
11,COc1ccccc1C(=O)Nc1ccnn1C1CCN(CCC(C)c2ccc(C)o2)CC1 (stereo not shown),-88.2
12,COC(=O)c1[nH]c2ccc(Cl)cc2c1NC(=O)CN1CCC(C(N)=O)CC1,10.6
13,COc1ccc(/C=C(/NC(=O)c2ccc([N+](=O)[O-])cc2)C(=O)NC(C)(C)C)cc1,-10.7
14,COc1cc(C2NC(=O)NC(C)=C2C(=O)NCc2ccccc2)c(Cl)cc1O (stereo not shown),13.7
15,O=C(CNS(=O)(=O)c1ccc(Br)s1)NCCc1ccc(Cl)cc1,16.1
16,c1ccc(CCCCN2C(Nc3ccccc3)=NC[C@@H]2Cc2ccccc2)cc1,-39.7
17,c1cc2c3c(cccc3c1)C(N1CCCCC1)=N2,-44.8
18,CN(C)C(=S)Nc1ccc(Br)cc1Cl,7.39
19,O=C(CCc1nnc2ccc(N3CCCC3)nn12)Nc1cc(F)ccc1F,-9.58
20,CSc1ccc(CNc2ncc(-c3cccc([N+](=O)[O-])c3)n2C)cc1.O=C(O)C(=O)O,-26.5
21,O=C(NC(NC(=S)Nc1ccccc1C(=O)O)C(Cl)(Cl)Cl)c1ccco1 (stereo not shown),5.62
22,O=C(C[n+]1ccc(C(=O)N/N=C/c2ccc(O)cc2)cc1)c1ccccc1.[Br-],4.63

row,SMILES,"hERG current change (%, negative = inhibition) at 1uM [%]"
1,CCOc1ccc(NC(=O)C(=O)NCCN2CCN(C(=O)c3ccc(C)cc3)CC2)cc1,-65.5
2,CCCCCCCCCCCCCCCC[N+](C)(C)CCN(Cc1ccc(OC)cc1)c1ncccn1.[Br-],-61.5
3,O=C(N/N=C/c1cc2c(cc1[N+](=O)[O-])OCO2)c1ccccn1,10.1
4,CCc1nnc(NC(=O)C2CCC2)s1,3.46
5,Cl.c1ccc2c(c1)N1CCN=C1N2CCN1CCCCC1,3.76
6,Cc1oc(-c2cccc(Cl)c2)nc1CN1CCC(C(=O)NCc2cccnc2)CC1,-13
7,COc1ccc2c(ccc[n+]2CC(=O)c2ccc(C)cc2)c1.[Br-],8.14
8,O=C(CCC(F)(F)F)N1CCCC(CO)(CCc2ccccc2)C1 (stereo not shown),-3.42
9,Cc1ccc([N+](=O)[O-])cc1N/C=C1\CCCCC1=O,16.5
10,Cl.N=c1n(CCN2CCCCC2)c2ccccc2n1CC(O)COc1ccccc1 (stereo not shown),-32.7
11,COc1ccc(Cn2nnnc2C(c2ccc(C)cc2)N2CCN(C3CCCC3)CC2)cc1.Cl (stereo not shown),-32.4
12,CCN(c1cccc(C)c1)S(=O)(=O)c1ccc(-c2ccc(=O)[nH]n2)o1,12.8
13,O=S(=O)(Nc1cc(F)ccc1F)c1cccc2nonc12,-61
14,Cc1ccccc1C(=O)Nc1ccnc(-c2ccncc2)n1,14.1
15,COc1ccc(NC(=O)C(c2ccccc2)N(C)C(=O)c2ccc(=O)[nH]c2)cc1 (stereo not shown),16.6
16,Cc1ccc(NCc2nnc(SCCN3CCCCC3)n2CC2CCCO2)c(C)c1 (stereo not shown),-10.7
17,COc1ccc(CN2CCC(C(=O)N3CCN(c4ccccc4F)CC3)CC2)cc1OC,3.9
18,CC(NC(=O)c1cccc(S(=O)(=O)N(C)C)c1)c1nc2ccccc2[nH]1 (stereo not shown),9.08
19,CC(c1cccs1)N(Cc1ccco1)C(=S)Nc1ccccc1Cl (stereo not shown),11.9
20,Cc1cccc(NC(=O)CN2CCN(C(=O)C3CCC3)CC2)c1C,-7.56
21,CCCCN(C(=O)COC(=O)c1ccc(C=O)cc1)c1c(N)n(CCC)c(=O)[nH]c1=O,11
22,CN(C)CCCN(C(=O)c1cccs1)c1nc(-c2ccccc2)cs1,-50.7

row,SMILES,"hERG current change (%, negative = inhibition) at 1uM [%]"
1,O=C(CN1CCN(CC(=O)Nc2ccccc2Cl)CC1)Nc1ccc(F)c(F)c1,-74
2,O=C(O)C(=O)O.OCCN1CCN(CC(O)COC(c2ccc(F)cc2)c2ccc(F)cc2)CC1 (stereo not shown),-20.2
3,O=C1OC(N2C(=O)CC[C@H]2C(=O)Nc2ccc(F)c(F)c2)c2ccccc21 (stereo partly shown),8.61
4,CCOC(=O)C1CCCN(CC(=O)Nc2c(C(=O)OC)[nH]c3ccc(Br)cc23)C1 (stereo not shown),-3.53
5,COc1ccc(-n2c(-c3cccc(C)c3[N+](=O)[O-])n[nH]c2=S)cc1,7.34
6,COC(=O)c1ccc(N2CCCCC2)c(NS(=O)(=O)c2ccc(C)cc2)c1,12.6
7,CC1(C)Cc2c(C#N)c(SCC(=O)c3ccccc3)nc(N3CCOCC3)c2CS1,13
8,Cc1ccc(S(=O)(=O)N(CC(O)CN2CCCCC2)c2ccccc2)cc1.Cl (stereo not shown),-60.5
9,O=C(CN1CCN(c2ccc(Cl)cc2)CC1)Nc1ccc(F)cc1,-28.1
10,O=[N+]([O-])c1ccc(N2CCN(c3ccccc3Cl)CC2)cn1,-10
11,COc1ccc(OC)c(NC(=O)C2CCCN(S(=O)(=O)c3ccc(-n4cnnn4)cc3)C2)c1 (stereo not shown),5.12
12,COc1ccc(C(=O)C(OC(=O)c2ccccc2)c2ccccc2)cc1 (stereo not shown),2.14
13,Cc1cccc2c(N)c3c(nc12)N(C)CC3.O=C(O)C(=O)O,7.57
14,COc1ccc(C2c3ccc(O)cc3Oc3ncn(Cc4ccco4)c(=N)c32)cc1 (stereo not shown),-43.5
15,CCOC(=O)c1oc2ccc(S(=O)(=O)Nc3ccc4c(c3)n(C)c(=O)n4C)cc2c1C,2.26
16,COc1ccccc1NS(=O)(=O)c1cccc(C(=O)NCC(c2ccco2)N2CCCCC2)c1 (stereo not shown),-0.284
17,Cc1cc(N2CCN(c3ccccn3)CC2)n2cc(-c3ccccc3)nc2n1,-65.4
18,CCOc1cc(C2C3=C(CC(C)(C)CC3=O)N(CCCOC)C3=C2C(=O)CC(C)(C)C3)ccc1O,14
19,CC(=O)c1ccc(NC(=O)C(C)N2CCN(C/C=C/c3ccccc3)CC2)cc1 (stereo not shown),-41
20,Cl.O=C(CN1CCCC1)NCc1ccccc1,13.4
